Source: PubChem BioAssay AID1159580 (chemical genetic matrix, 2015)
In all, about 5,500 compounds went through this assay and about 2,000 (36%) were called active. Not shown: some 18% with an inconclusive outcome. Rule as the data show it: active = normalized growth mostly below about 0.91 (no sharp cut-off); inconclusive = no clear call, values can overlap the other calls; inactive = mostly above about 0.92. This is one part of the list.

Experiment: chemical genetic growth profiling, strain panel (AID 1159580);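 also: tested at 20 µM; growth read once vehicle control cultures reached saturation at 30 °C; 1 = growth at the plate median or of vehicle wells; lower values mean less growth of the strain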
Conditions: S. cerevisiae deletion strains, growth OD

Measured: normalized growth

C/C=C1\C(=O)CC2C3CCC4=CC(=O)CC[C@]4(C)C3CC[C@]12C (stereo not given in full)
inactive: locus YAL013W, strain DEP1, active compounds read low 0.978 | locus YAL040C, strain CLN3, active compounds read low 0.975 | locus YCL061C, strain MRC1 (second series), active compounds read low 1 | locus YDR363W, strain ESC2, active compounds read low 0.996 | locus YER002W, strain NOP16, active compounds read low 0.974 | locus YGR078C, strain PAC10, active compounds read low 0.924 | locus YMR307W, strain GAS1, active compounds read low 1.01 | locus YNL128W, strain TEP1, active compounds read low 0.938 | locus YNL175C, strain NOP13, active compounds read low 0.956 | locus YNL197C, strain WHI3, active compounds read low 0.978 | locus YNL224C, strain SQS1, active compounds read low 0.99 | locus YNL322C, strain KRE1, active compounds read low 1.01 | locus YPL055C, strain LGE1, active compounds read low 0.992
active: locus YNL153C, strain GIM3, active compounds read low 0.774 | locus YOR083W, strain WHI5 (second series), active compounds read low 0.743
